Hit rate of the full screen: of about 59,000 compounds, about 6,200 (11%) were called active. Roughly 9% stayed inconclusive and do not appear here. No stated cut-off is given here; in the data, active means max dye-equivalent concentration above about 10 nM; inconclusive means mostly about 1.1 nM to 9.6 nM; inactive means weaker than that. The full list was thinned out, with actives kept by preference.
Test: qHTS Assay for Spectroscopic Profiling in 4-MU Spectral Region
Settings: compound autofluorescence, 340/450 nm, 4-MU equivalents; hits give high values
Summary of the method: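 Intrinsic fluorescence at 340/450 nm (ex/em) was read after 15 min at room temperature in pH 8.0, 100 mM Tris. Each compound concentration expressed as 4-MU-equivalent concentration from a six-point 4-MU standard series on each plate.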

| SMILES | max dye-equivalent concentration |
| --- | --- |
| Cc1noc(C)c1C(=O)Nc1ccccn1 | inactive |
| COC(=O)[C@H](C)NC(=O)Nc1ccc(OC(F)(F)F)cc1 | inactive |
| Cc1cc(C)cc(N(C(C)C(=O)Nc2c(C)n(C)n(-c3ccccc3)c2=O)S(C)(=O)=O)c1 (stereo unspecified) | inactive |
| Cc1cc(C)c(C(=O)CN2C(=O)CCC2=O)cc1C | inactive |
| COc1c(C)cccc1C(=O)Nc1cc(Cl)ccc1N1CCOCC1 | inactive |
| C[C@@H](N)[C@@H](C)Cc1ccccc1 | inactive |
| CCOC(=O)CSc1nc2c(c(=O)n(Cc3ccccc3Cl)c(=O)n2C)n1C | inactive |
| C=CCSc1nc2ccccc2[nH]1 | inactive |
| O=C(Cn1[nH]c(=O)c2ccccc2c1=O)Nc1cccc(-c2nnc3n2CCCCC3)c1 | inactive |
| CCOc1cc(C2C(C(=O)OC)=CN(C3CCCC3)C=C2C(=O)OC)cc(Br)c1O | 200 nM (active) |
| COc1ccc2nc(NC(=O)c3ccc(Br)s3)sc2c1 | 460 nM (active) |
| O=C(c1ccco1)N1CCC[C@@]2(CCN(Cc3nccs3)C2)C1 | inactive |
| Cc1onc(-c2ccccc2)c1C(=O)N1CCOCC1 | inactive |
| COCCn1c(CN2CCC(Cc3ccccc3)CC2)nc2c1c(=O)n(C)c(=O)n2C | inactive |
| CCCC(=O)Nc1cc(OCC)c(NC(=O)NC2CCCCC2)cc1OCC | inactive |
| CCn1c(COc2ccc(OC)cc2)nnc1SCC(=O)Nc1cc(OC)ccc1OC | inactive |
| COc1ccc(-c2c3c(=O)n(C)c(=O)n(C)c3cn2-c2cccc(OC)c2)cc1 | 12 nM (active) |
| O=C(NCc1ccco1)c1nc(-c2ccccc2)n(-c2ccccc2)n1 | inactive |
| O=C(O)C1CC(=O)N(Cc2cccnc2)C1 (stereo unspecified) | inactive |
| Cc1ccc(CNC(=O)CN2CCN(Cc3ccc(Cl)cc3)C2=O)cc1 | inactive |
| CC(=O)OCC(=O)[C@@]1(O)CC[C@@H]2[C@H]3CCC4=CC(=O)C=C[C@]4(C)[C@]3(F)[C@@H](O)C[C@@]21C | inactive |
| COc1ccc(-n2c(C)nc3c(cnn3-c3ccccc3)c2=O)cc1 | inactive |
| CC1CCCN(c2ccc(C(=O)NCCc3ccccc3)cn2)C1 (stereo unspecified) | inactive |
| CCOC(=O)C1(C(F)(F)F)N=C(N(C)C)OC(N(C)C)=N1 | inactive |
| Cc1nn(-c2ccccc2)c(C)c1C(=O)OCC(=O)NC(=O)NC1CCCCC1 | inactive |
| Cc1ccc2cc(C#N)c(SCC(=O)NCC3CCCO3)nc2c1C (stereo unspecified) | inactive |

| SMILES | max dye-equivalent concentration |
| --- | --- |
| O=C(Cc1c(F)cccc1Cl)N1CCN(C(=O)c2ccco2)CC1 | inactive |
| CC1(C)S[C@@H]2[C@@H](NC(=O)[C@@H](N)c3ccccc3)C(=O)N2[C@H]1C(=O)O | 44 nM (active) |
| C/C=C1\C(=O)C[C@@H]2[C@@H]3CCC4=CC(=O)CC[C@@]4(C)[C@H]3CC[C@@]12C | 12 nM (active) |
| CCc1nc2ccccc2n(CCOCCOCCn2c(=O)c(CC)nc3ccccc32)c1=O | 34 nM (active) |
| O=c1[nH]nc(Cc2ccccn2)c2ccccc12 | inactive |
| O=C(N1CCOCC1)N1CCOCC1 | inactive |
| CC(C)(C)NC(=O)NC(=O)COC(=O)Cn1c(C(F)(F)F)nc2ccccc21 | inactive |
| COc1ccccc1NC(=O)C1=C(C)Nc2ncnn2C1c1ccc(C)o1 (stereo unspecified) | inactive |
| Cc1ccc(NC(=O)C2CCCN(S(=O)(=O)c3c(C)noc3C)C2)c(C)c1 (stereo unspecified) | inactive |
| CCOC(=O)N1CCN(C(=O)c2n[nH]c(=O)c3ccccc23)CC1 | inactive |
| CC(C)CCNC(=O)CN(C(=O)Cn1nnc(-c2ccc(F)cc2)n1)C1CCCC1 | inactive |
| COc1ccc(NC(=O)N2CC3(CCN(C(=O)c4cccn4C)CC3)C2)cc1 | inactive |
| CCOC(=O)CSc1nnc(NC(=O)c2cccc(S(=O)(=O)N3CCCC3)c2)s1 | inactive |
| Cc1nnc(SCC(N)=O)n1CC1CCCO1 (stereo unspecified) | inactive |
| O=C(Nc1nnc(CCc2ccccc2)s1)C1CCCO1 (stereo unspecified) | inactive |
| O=C(Nc1nc2cc3c(cc2s1)OCCO3)c1cccc(S(=O)(=O)N2CCOCC2)c1 | 18 nM (active) |
| Cc1ccc2nc(-c3ccc(SCC(=O)Nc4cc(C)on4)nc3)[nH]c2c1 | 33 nM (active) |
| O=c1oc2c(CN3CCCCC3)c(O)ccc2c2c1CCCCC2 | 12000 nM (active) |
| CC(C)NC(=O)N1CC[C@@]2(CCCN(C(=O)c3cccc(F)c3)C2)C1 | inactive |
| Cc1cccn2c(=O)c3cc(C(=O)NCc4ccccn4)n(C)c3nc12 | 190 nM (active) |
| COCCCn1c(CCC(=O)O)ccc1-c1ccc(F)cc1 | 1600 nM (active) |
| CS(=O)(=O)N(CC(=O)N1CCN(c2cccc(Cl)c2)CC1)c1ccccc1 | inactive |
| CCC(c1nnnn1Cc1ccco1)N(CCc1ccccc1)Cc1cc2ccc(OC)cc2[nH]c1=O (stereo unspecified) | inactive |
| Cc1cc(C)nc(N(C#N)CC(=O)Nc2ccccc2)n1 | inactive |
| CC(C)Cc1nc(N2CCOCC2)c(C#N)c2c1CCC2 | 56 nM (active) |

Source: PubChem BioAssay AID589 (National Center for Advancing Translational Sciences (NCATS), 2007)
